The record followed here is ChEMBL document CHEMBL4513216, “Probing the Open Global Health Chemical Diversity Library for Multistage-Active Starting Points for Next-Generation Antimalarials” (ACS Infect Dis, 2020).

The whole screen tested about 68,000 compounds, of which about 2,700 (4%) showed an effect of 50% or more. Only a selection was taken, and strong results are over-represented in it overall.

In the experiment the test system is Plasmodium berghei. The experiment is described as follows: Screen against P. berghei liver stage (PbLuc), transformed with Luciferase, at 2uM. The experiment is classed as functional, HepG2. The note with it: tested at 2 uM.
For `CCc1noc(C(C)Sc2nnc(C3CC3)n2CC(N)=O)n1` (stereo not drawn), the INHIBITION is given as 35.26%. The value for `CCn1cc(-n2cc3nc(N4CCOCC4)[nH]cc-3c2=O)cn1` was 37.89%. Then `CCc1nc(CCNC(=O)NC2CCSCC2)cs1`, with 50.32%. Then `Cc1ccsc1CN1C[C@@H]2CN(Cc3cccnc3)CCO[C@@H]2C1`, with 4.26%; and `COc1cccc(CN2C[C@@H]3COC[C@]3(CNC(=O)C3CC3)C2)c1`, with -9.07%.

For the molecule `CCn1nc(C)c2c1cnn2CCNS(=O)(=O)Cc1ccccc1`, the INHIBITION is reported as 16.97%. The value for `CCOc1ccccc1CNC(=O)N1CCC(n2cncn2)CC1` was -111.08%. Then `Cc1nc(C)c(C(C)NCc2c(C)nn(C)c2N(C)C)s1` (stereo not drawn), with -30.49%; and `CS(=O)(=O)Cc1nc(CNc2ccc(F)c(F)c2)cs1`, with 56.49%.

For `Cc1ccc(CNC(=O)Cn2nc(-c3ccc(F)cc3)oc2=O)cc1F`, the INHIBITION is on record as 1.6%.

For `CCCN(CC(F)F)c1cc(COC)nc2ncnn12`, the INHIBITION is given as -6.73%.

As for `CCCc1n[nH]c(C2CN(CCCS(C)(=O)=O)CCO2)n1` (stereo not drawn), the INHIBITION was determined as 2.1%.

Turning to `COc1ccc(CCN2CCOC(Cn3nc(C)nc3C)C2)cc1` (stereo not drawn), the INHIBITION is given as 34.97%.

As for `Cc1nc(C)n(CC2CCCN(Cc3cn4c(C)cccc4n3)C2)n1` (stereo not drawn), the INHIBITION was found to be 60.64%. Turning to `O=S(=O)(c1cccnc1)N1CCCCC1CCN1CCOCC1` (stereo not drawn), the INHIBITION is reported as -13%. Consider `Nc1ncc(-c2cccc(NC(=O)[C@@H]3CCCCN3)c2)cn1`, for which the INHIBITION was 14.95%. For `Cc1ccc(C(=O)NCC(O)CN2CCCC2=O)c(C)c1` (stereo not drawn), the INHIBITION was -40.9%. Then `O=C([C@H]1C[C@@H]2CCN(C3CCOCC3)C[C@H]2O1)N1CCCC1`, with 18.65%; and `Cc1cc(C)c(CNC(=O)Cc2ccc3c(c2)CCCC3)c(=O)[nH]1`, with 4.18%. Then `O=C(c1cccc(S(=O)(=O)NCCc2ccccn2)c1)N1CCOCC1`, with 6.84%; and `CC(C)(O)CN1CCN(C(=O)c2cccn2Cc2ccncc2)CC1`, with -51.5%; and `O=C(CCn1cccn1)N1CCC(C2CCN(c3ncccn3)CC2)C1` (stereo not drawn), with 52.08%. `O=c1c2ccc(C(F)(F)F)cc2ncn1CCCN1CCCCC1CO` (stereo not drawn): the INHIBITION is listed as -13.49%. For `CC(C)CN1CCC2(CC1)CN(C(=O)C(C)C)C2`, the INHIBITION is 16.12%.

Turning to `Cc1noc(C(C)C)c1C(=O)NCC(c1ccsc1)N(C)C` (stereo not drawn), the INHIBITION was 63.95%. As for `CCNC(=O)C(C)NC(=O)Nc1ccccc1SC(F)(F)F` (stereo not drawn), the INHIBITION is reported as -16.18%. Then `CN1CC(=O)N(c2ccsc2)CC12CCN(C(=O)c1ccccc1)C2` (stereo not drawn), with 37.45%. For the molecule `Cc1nccn1C1CCCN(C(=O)c2ccc3nnc(C)n3c2)C1` (stereo not drawn), the INHIBITION was 6.12%. Then `CC(NCC(=O)NCC(=O)Nc1ccc(F)cc1)c1cccs1` (stereo not drawn), with 16.95%; and `CCN1Cc2ccccc2CC2(CCN(C(=O)N(C)C)CC2)C1=O`, with 14.94%; and `CCn1c(N)nc2cc(C(=O)N(C)Cc3cc(C(C)(C)C)n[nH]3)cnc21`, with 58.17%.

As for `O=C(O)CN1CCC2(CCc3ccccc32)CC1`, the INHIBITION was -2.19%. With `CCN1CCC(CC(=O)NCC(O)c2cccc(OC)c2)CC1` (stereo not drawn), the INHIBITION amounted to 50.32%. As to `CCC(=O)Nc1cccc(OCC(=O)N(C)Cc2nc(C)c[nH]2)c1`, the INHIBITION came to 53.13%. On to `CCOC(=O)N1CCc2ccccc2C12CCNCC2`, for which the INHIBITION is given as 4.38%. Consider `CSCCC(=O)N1CCN(CC(C)O)CC1` (stereo not drawn), for which the INHIBITION was 52.3%.

As to `Cc1ccc([C@@]2(O)CC[C@@H]3CN(S(=O)(=O)C(C)C)C[C@@H]32)cc1`, the INHIBITION is 40.31%. Then `Cc1cnc(N2C[C@@H]3[C@@H](C2)OCC(=O)N3CCN(C)C)nc1`, with 30.58%; and `CC(C)COC(C)C(=O)N1CCCCC1` (stereo not drawn), with 30.68%; and `CN(CCCNC(=O)CN1CCS(=O)(=O)CC1)c1ccccc1`, with -20.29%.

`CCn1c(SCC(=O)N2CCOCC2)nc2cc(C)[nH]c2c1=O`: the INHIBITION worked out at 33.58%. Then `O=C(CC1CC1)N1CCC2(CC1)C(=O)NCCN2Cc1ccccc1`, with 52.36%. Regarding `CC(C)(C)CNCC1(O)CCCN(Cc2ccccc2F)C1=O` (stereo not drawn), the INHIBITION was determined as 36.66%. Regarding `O=C([C@H]1COC[C@H]2CN(C3CCCC3)C[C@H]21)N1CCOCC1`, the INHIBITION is 12.4%. The value for `CC(C)NC(=O)NC(C)c1nc(-c2ccccc2)cs1` (stereo not drawn) was -22.08%; that for `CC(C)c1nc(C2CCCN2Cc2nnc(C3CCC3)o2)no1` (stereo not drawn) was 53.33%. For the molecule `CO[C@@H]1CC[C@@H](NC(=O)c2ccc(OCCN3CCCC3)cc2)[C@H]1O`, the INHIBITION is -1.51%.

In the case of `CCCNC(=O)c1cc2c(nc1O)CCC(C)C2` (stereo not drawn), the INHIBITION was 44.39%. Then `CCS(=O)(=O)N1CCN(c2cc(-n3cnc(C)c3C)nc(C)n2)CC1`, with 61.28%. With `Cc1cccc(CN2CCC3(CCCN(C(=O)N4CCCC4)C3)C2=O)n1` (stereo not drawn), the INHIBITION was -9.14%.

For the molecule `CC(CCNC(=O)NCCc1ccc(S(N)(=O)=O)cc1)c1ccccc1` (stereo not drawn), the INHIBITION is reported as 23.76%. Turning to `C=C(C)COc1ccccc1CN1CCCC(C(=O)NCCCO)C1` (stereo not drawn), the INHIBITION is reported as -25.95%. In the case of `O=C(N[C@@H]1CN(Cc2ccco2)[C@@H]2CCCO[C@@H]21)c1cscn1`, the INHIBITION is -2.81%.
